Results published in PubChem BioAssay AID588494 (NMMLSC, 2011).
Some of the results follow.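 Rule for the calls: active = response vs DMSO under 50%, meaning signal dropped by over half, treated as fluorescence quencher; inconclusive = no clear call, values can overlap the other calls; inactive = the rest.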

Assay: quenchers of FAM-labeled RNA aptamer fluorescence, confirmation, artefact control for GRK2 aptamer binding project, biochemical, single concentration, cherry pick 2, flow cytometry (AID 588494);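 note: labelled aptamer on streptavidin beads without GRK2 as a quench counter-screen; 100% = bead fluorescence of DMSO wells and lower means quenching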
Settings: carboxyfluorescein RNA aptamer beads, flow cytometry quenching; at 10 µM; active compounds read low

Fluorescence response vs DMSO, inactive:
O=C(NCCCN1CCCCCC1)c1ccc(N2CCCC2=O)cc1 100%
CC1Sc2ccc(S(=O)(=O)CCC(=O)NCc3ccccc3Cl)cc2NC1=O (stereo not given) 100%
CCOCCc1c(O)nc(SCC(=O)NCc2ccco2)[nH]c1=O 100%
CCN1CCN(C(=O)N[C@@H](C(=O)N[C@@H]2C(=O)N3C(C(=O)O)=C(CSc4nnnn4C)CS[C@H]23)c2ccc(O)cc2)C(=O)C1=O 99%
Cc1ccc(S(=O)(=O)CC(=O)Nc2sc(C)c(C)c2C(N)=O)cc1 103%
COc1ccccc1C(=O)N(Cc1ccc(C)o1)C1CCS(=O)(=O)C1 (stereo not given) 98%
CCOC(=O)C1=C(N)N(c2ccc(C)cc2)C2=C(C(=O)CCC2)C1c1cccs1 (stereo not given) 106%
CC1CCN(C(=S)NC2CC3CCC2C3)CC1 (stereo not given) 99%
COCCn1c(N)c(NCc2ccccc2)c(=O)[nH]c1=O 103%
O=C(NC1C2CC3CC(C2)CC1C3)c1ccc(N2CCNCC2)c([N+](=O)[O-])c1 (stereo not given) 101%
CCC(C)(C(=O)NC1CCCCC1)N(C)C(=O)c1ccc2c(c1)OCO2 (stereo not given) 103%
O=C(C1CCCN(S(=O)(=O)c2ccc([N+](=O)[O-])cc2)C1)N1CCCCC1 (stereo not given) 103%
CN=C(Nc1cccc(S(=O)(=O)N2CCOCC2)c1)c1ccccc1 110%
CCOc1ccc(OCC)c(NC(=O)CCS(=O)(=O)c2ccc(C)cc2)c1 99%
CC(=O)c1ccc(N2CCN(C(=O)c3ccc4nc[nH]c4c3)CC2)cc1 102%
COc1ccc(Cl)cc1NC(=O)CCS(=O)(=O)c1ccc(Br)cc1 101%
CCc1nn(CCCN2CCN(c3cccc(Cl)c3)CC2)c(=O)n1CCOc1ccccc1 100%
COc1ccc(Cl)cc1NC(=O)CCS(=O)(=O)c1cc2c(cc1C)NC(=O)CO2 98%
Cc1nnc(SCC(=O)N2c3ccccc3C(C)(c3ccc(Cl)cc3)CC2(C)C)s1 (stereo not given) 100%
NC(=O)[C@H]1CC2(CC(c3cccc(NC(=O)[C@H]4CCC(=O)N4)c3)=NO2)CN1C(=O)c1ccccc1C(=O)c1ccccc1 (stereo not given in full) 101%
COc1cc([N+](=O)[O-])cc([N+](=O)[O-])c1NC(=O)N1CCOCC1 103%
O=C(CCS(=O)(=O)c1ccccc1)NC1CCCC1 94%
CCOCCCNC(=O)c1ccc(CS(=O)(=O)c2cccc(C(F)(F)F)c2)o1 103%
O=[N+]([O-])c1ccccc1S(=O)(=O)Nc1cccc2cccnc12 103%
COc1cccc(OC)c1C(=O)Nc1ccc(Cc2ccncc2)cc1 98%
